USP30 inh – blocks human USP30 ubiquitin-rhodamine cleavage | hit rate 5.3% among 47,000 | Q70CQ3 | purified USP30, Ub-rhodamine cleavage fluorescence | inhibition, % at 25 µM
USP28 block – human USP28 deubiquitinase inhibition | Q96RU2 | AID 1645857 | inhibition, % at 25 µM | purified USP28, Ub-rhodamine cleavage fluorescence, 30 min | hit rate 3% among 47,000
USP8 block – blocks human USP8 ubiquitin-rhodamine cleavage. purified USP8, Ub-rhodamine cleavage fluorescence, 30 min. hit rate 4.2% among 47,000. inhibition, % at 20 µM. AID 1645853. P40818
USP17 block – blocks human USP17 ubiquitin-rhodamine cleavage; A8MUK1; purified USP17, Ub-rhodamine cleavage fluorescence, 3 h; inhibition, % at 50 µM; hit rate 6.5% among 47,000
* = called active by the depositor; i = inactive; . = no result given. Sampled rows, rich in hits. Any-hit rate of the full collection: about 13%. No stated cut-off is given here; in the data, active means inhibition above about 30%; inactive means the rest.

SMILES | USP30 inh | USP28 block | USP8 block | USP17 block
COc1ccccc1C(=O)N[C@H]1[C@H](O)[C@H](O)C[C@@H]1c1ccccc1C | 13 | 8 | 2 | 15
c1ccc(CSc2ccc3nnc(-c4ccncc4)n3n2)nc1 | -3 | 8 | -169 | -23
Cc1ccccc1CNC(=O)c1c(O)c2cnn(Cc3ccccc3)c2[nH]c1=O | -76 | -17 | 20 | -21
Cc1nc2c3ccccc3nc(NCc3ccc4c(c3)OCO4)n2n1 | 14 | 0 | 9 | 54*
Cc1ccc(C)c(CNC(=O)c2cnc(-c3ccccc3)nc2-c2ccncc2)c1 | -308 | -79 | 0 | -28
CCCN1C(=O)C2CCC(=O)N2c2ccc(C(=O)NC(C)C)cc21 (stereo unspecified) | 0 | -4 | 6 | 2
O=C(COc1ccccc1)Nc1cc(-c2ccc(F)c(F)c2)no1 | . | . | 11 | 81*
CCc1nc(Sc2ccc3ccccc3c2)c2oc3ccccc3c2n1 | 52* | 5 | -1 | 51*
O=C(COc1ccc(Cl)cc1)Nc1noc(-c2ccccc2)n1 | 69* | 58* | 88* | 4
CCC(=O)Nc1nc2cc(NC(=O)Nc3ccc(OC)c(OC)c3)ccc2s1 | -4 | 19 | -3 | -4
Cn1c(C(=O)NCc2ccccn2)cc2c(=O)[nH]c3ccccc3c21 | -29 | 38* | 87* | 80*
O=C(COC(=O)C(Cc1c[nH]c2ccccc12)NC(=O)c1ccccc1Cl)Nc1cc(F)ccc1F (stereo unspecified) | 16 | 22 | 5 | 32*
COCCN1C[C@H]2COc3ccccc3[C@H]2N(C(=O)c2cccc(OC)c2)CCC1=O | 8 | 2 | 15 | 9
CCCCN1C(=O)C2C(C(=O)Nc3ccc(Oc4ccccc4)cc3)C3C=CC2(O3)C1C(=O)NC1CCCCC1 (stereo unspecified) | 11 | 3 | 14 | 2
Cc1cc(=O)n(CC(=O)N2CCCc3ccccc32)c(N2CCOCC2)n1 | -14 | -2 | 4 | 0
CN(C)C(=O)N1Cc2ccccc2C2(CCNCC2)C1 | 31* | 16 | -29 | 22
NS(=O)(=O)c1cc(C(=O)OCC(=O)Nc2ccc(N3CCOCC3)cc2)ccc1Cl | 14 | -1 | 21 | 34*
O=C(COc1ccccc1-c1nnc(-c2ccccc2)o1)NCCCc1ccccc1 | 35* | 11 | 12 | 9
N#Cc1cc2c(nc1SCC(=O)NCc1ccccc1)CCCC2 | 20 | 13 | -2 | 59*
Cc1cc(F)ccc1NC(=O)C1CCN(c2cnc(N3CCCCC3)nc2)CC1 | -7 | 33* | 31* | -12
O=C(C1CC1)N1CCc2cc(S(=O)(=O)NCC3COc4ccccc4O3)ccc21 (stereo unspecified) | -6 | -3 | -8 | -6
Cn1cc(CN[C@H]2[C@H](O)[C@H](O)C[C@@H]2c2ccccc2)cn1 | 1 | 1 | 6 | 1
O=C(NCC1CC1)C1CCN(c2cnc(N3CCCC3)nc2)CC1 | -74 | -25 | -4 | -29
CN1C(=O)COc2ccccc2CCCC[C@@H]2[C@H]1CCCN2S(=O)(=O)N1CCOCC1 | 31* | 16 | 8 | 3
Cc1cccc2c(=O)c3c([nH]c12)CCN(CC(=O)NCc1ccccc1)C3 | -154 | -28 | -17 | -167
SMILES | USP30 inh | USP28 block | USP8 block | USP17 block
Cc1cc(C)n(CC(=O)N2N=CCC2(O)C(F)(F)F)n1 (stereo unspecified) | 8 | 4 | 37* | 13
O=C(CN(C(=O)c1ccc(-c2ccccc2)[nH]1)c1ccc(Cl)cc1)NC1CCCC1 | -24 | -19 | -2 | 0
O=C(CN1CCN(Cc2ccc(Cl)cc2)C1=O)NCCc1ccc(Cl)cc1 | 11 | 9 | -22 | -2
CSc1nnc(COc2cccc3ccc(C)nc23)n1C | 15 | 15 | 22 | 8
CC(=O)Nc1ccc(S(=O)(=O)Nc2ccc(OCc3ccccc3)cc2)cc1 | 27 | 21 | 23 | 19
COc1ccc(C(C(=O)NC(C)(C)C)N(C(=O)Cn2nnc(-c3ccc(C)cc3)n2)c2cccc(O)c2)cc1 (stereo unspecified) | i | -144 | -58 | -160
O=C(Nc1nc(-c2ccccc2)c2ccccc2n1)c1ccc(Cl)cc1 | 29 | 34* | 0 | 0
Cc1ccc(C2c3c(C)nn(-c4ccccc4)c3Oc3ncn4nc(-c5ccccc5O)nc4c32)cc1 (stereo unspecified) | 34* | 2 | 41* | 16
c1ccc(N=C(N=C(Nc2ccccc2)c2ccccc2)N2CCCCC2)cc1 | 21 | 10 | 0 | -2
Cc1cccc(NC(=O)COc2cccc3ccc(N4CCC(C(N)=O)CC4)nc23)c1 | 15 | 0 | 61* | 33*
COc1ccccc1[C@]12C[C@H]1CN(C(=O)Nc1ccncc1)c1cccnc1C2=O | 34* | 7 | -10 | 15
N#Cc1ccccc1CN1CCC2(CC1)Cc1ccccc1CNC2=O | -2 | 8 | -10 | -4
O=C(NCc1ccc2c(c1)OCO2)c1ccsc1 | -2 | -5 | -3 | -9
Cc1nc2cc(N3CC(C(=O)NCc4ccccc4)CC3=O)ccc2o1 (stereo unspecified) | 19 | 3 | 4 | 14
CCc1nn2c(CNC(=O)Cc3cccc(Cl)c3)c(C)nc2s1 | 14 | 10 | 1 | 15
Cc1c(Cl)ccc2c(=O)c3c([nH]c12)CCN(CC(=O)NCc1ccc2c(c1)OCO2)C3 | -51 | 32* | 46* | 49*
O=C(CSc1ccc2nnc(-c3cccc(F)c3)n2n1)c1ccccc1 | -22 | -11 | -8 | 30*
CCOc1ccc2ncc(S(=O)(=O)c3ccc(Cl)cc3)c(N3CCN(c4ccccc4)CC3)c2c1 | . | . | 3 | -10
COc1ccc(CNCc2cc3c(C)nn(-c4ccccc4)c3[nH]c2=O)cc1 | -17 | 11 | 64* | .
Cn1c(CN2CCOCC2)nnc1Sc1ncccc1[N+](=O)[O-] | 0 | -9 | -113 | .
COc1ccc(N2CCn3c(SCC(=O)Nc4cccc(F)c4)nnc32)cc1 | 34* | 9 | 31* | 37*
COc1cccc(C(=O)Nc2nonc2-c2ccc(C(C)C)cc2)c1 | 29 | 13 | 44* | 15
Cc1nn(-c2ccccc2)c2[nH]c(=O)c(CNCc3ccccc3Cl)cc12 | -36 | -1 | 72* | -4
COc1ccc(NC(=O)CCOc2ccccc2C)cc1S(=O)(=O)Nc1cc(C)ccc1Br | 35* | 25 | 8 | 6
Cc1ccc(C(=O)N2CC(C(=O)NCCc3ccncc3)C3(CCOCC3)C2)cc1F (stereo unspecified) | 8 | 7 | -9 | 0
COc1ccc(C2/C(=C(\O)c3c(C)nc4c(C)cccn34)C(=O)C(=O)N2CCN(C)C)cc1 (stereo unspecified) | 2 | 0 | -5 | 1
Cc1[nH]ncc1C(=O)N1CCCC(c2cccc(-n3ccnc3C)n2)C1 (stereo unspecified) | 9 | 4 | 8 | 40*
